Hits are enriched below; roughly 11% of the tested compounds scored in any of these assays.
BAZ2B inh: BAZ2B (human) inhibition | Q9UIF8 | AlphaScreen BAZ2B-H3K14Ac peptide displacement | Potency, µM (titrated, usually from 114 µM), for inactives: at the highest dose activity change, negative = inhibition, actives largely listed as inhibitors | hit rate 4.4% among 360,000 | AID 504333; further: potency means the concentration at half of the fitted maximal effect; on the % scale 0 is the no-effect control and ±100 the full control effect; nearly all actives have a fitted effect of over 60% in size
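In this displacement format the biotinylated H3(5-23) peptide acetylated at Lys14 serves as ligand at 50 nM, with BAZ2B at 50 nM in PBS pH 7.4 containing 0.01% Tween-20. Donor and acceptor beads are 10 ug/mL final.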
L3MBTL1 inh: L3MBTL1 (human) inhibition. Potency, µM (titrated, usually from 57.1 µM), without a hit: at the highest dose activity, negative = inhibition, most hits filed as inhibitors. AID 485360. hit rate 0.66% among 230,000. Q9Y468. AlphaScreen L3MBTL1–H3K9me1 peptide binding; further: potency means the concentration at half of the fitted maximal effect; on the % scale 0 is the no-effect control and ±100 the full control effect; nearly all actives have a fitted effect of over 60% in size
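Displacement of a biotinylated histone H3(1-15) peptide monomethylated at Lys9 (75 nM) from L3MBTL1 (50 nM) was measured by AlphaScreen after a 30 min room-temperature compound incubation; cefsulodin titration served as intraplate control.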
JMJD2A Tudor: JMJD2A Tudor domain (human) inhibition. AlphaScreen JMJD2A-Tudor / H3K4me3 peptide binding. O75164. hit rate 4.4% among 390,000. AID 504339. Potency, µM (titrated, usually from 114 µM), inactives show top-dose activity change, negative = inhibition, actives largely listed as inhibitors; further: potency means the concentration at half of the fitted maximal effect; on the % scale 0 is the no-effect control and ±100 the full control effect; nearly all actives have a fitted effect of over 50% in size
G9a block: inhibitors of human histone lysine methyltransferase G9a | Q96KQ7 | G9a H3K9 monomethylation, AlphaScreen, 2 h | Potency, µM (top dose mostly 102 µM), for inactives: at the top dose activity, negative = inhibition, actives largely listed as inhibitors | hit rate 8.8% among 350,000 | AID 504332; further: potency means the concentration at half of the fitted maximal effect; on the % scale 0 is the no-effect control and ±100 the full control effect; nearly all actives have a fitted effect of over 75% in size
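G9a (20 nM) was preincubated 15 min with compound, then reacted 2 h at room temperature with 500 nM biotin-H3K9 peptide and 20 µM SAM. Monomethyl-H3K9 detected by AlphaScreen using anti-H3K9me1 antibody.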
HP1b binding inh: HP1-beta chromodomain-methylated histone interaction inhibition. AlphaScreen HP1-beta / biotin-H3K9me3 peptide binding. hit rate 0.56% among 390,000. Potency, µM (top dose mostly 114 µM), for inactives: top-dose activity change, negative = inhibition, actives largely listed as inhibitors. P83916; further: potency means the concentration at half of the fitted maximal effect; nearly all actives have a fitted effect of over 70% in size
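AlphaScreen: HP1-beta (50 nM) preformed 30 min with biotin-H3(1-18)K9me3 peptide (50 nM) in PBS pH 7.4, 0.01% Tween-20. Compound added for 30 min at RT, then streptavidin donor/nickel chelate acceptor beads (10 ug/mL) for 30 min.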
PI5P4K alpha inh: PI5P4K alpha (human) kinase inhibition; PI5P4Kalpha enzyme, ADP-Glo luminescence, 60 min; hits give low values; max response, %; hit rate 1.2% among 330,000; AID 652105; active means max response of -50% or lower; inconclusive means between -30% and -50%; inactive means -30% or higher; further: value at the top dose of about 77 µM; on the % scale 0 is the no-effect control and ±100 the full control effect
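Controls without substrate or without enzyme flank wells where PI5P4Kalpha converts substrate using 5 microM ATP (final). Incubation lasts 60 minutes at room temperature; ADP formed is read by ADP-Glo luminescence.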
Active calls of the source: *; ? = inconclusive; / = no result shown; [ ] = another dose, or the depositor's remark. Unless noted, the call rests on the fitted dose curve; in most records, active means well fitted inhibition curve with a large enough effect; inconclusive means small, poorly fitted or top-dose-only effect; inactive means no such curve, though single readings can be large or run the other way.

SMILES	BAZ2B inh	L3MBTL1 inh	JMJD2A Tudor	G9a block	HP1b binding inh	PI5P4K alpha inh
O=C(Nc1ccc(Oc2ccccc2)nc1)C1CCCCN1Cc1ccc(O)cc1 (centres undefined)	-18%	/	/	-14%	/	/
O=c1oc(-c2ccc([N+](=O)[O-])cc2)nc2ccc(O)cc12	?	-12%	?	40µM*	-11%	-9
COc1cccc(C2/C(=C(/O)c3ccccc3)C(=O)C(=O)N2Cc2ccco2)c1 (centres undefined)	-22%	-19%	-19%	56µM*	3%	2
Nc1nc(-c2ccc(Br)s2)c(Br)s1	40µM*	-1%	?	?	-29%	19
C=CCNCCOCCOc1ccc(C)cc1Br	56µM*	5%	5µM*	3.2µM*	?	1
COc1cccc(C2c3[nH]c4ccccc4c3CCN2Cc2cnc(C)s2)c1OC (centres undefined)	25µM*	-29%	?	1%	-11%	1
CCOc1ccccc1NC(=O)Cn1c(=O)n(-c2ccc(F)cc2)c(=O)c2sc3ccccc3c21	-10%	/	-17%	-34%[59 µM]	35%	/
O=c1[nH]c(=S)[nH]cc1S(=O)(=O)c1cccc(Cl)c1	-16%	/	-33%	40µM*	18%	-57*
O=C(Nc1cccc(Cl)c1)c1cc(S(=O)(=O)N2CCCc3ccccc32)ccc1F	15%	/	-2%	9%[59 µM]	12%	/
COc1ccc(OC)c(C2/C(=C(/O)c3ccccc3)C(=O)C(=O)N2Cc2ccco2)c1 (centres undefined)	-10%	4%	-9%	-4%[59 µM]	42%	0
O=C(Nc1cccc(C(=O)OCc2cc(=O)n3nc(C4CC4)sc3n2)c1)c1cccc(F)c1	-6%	/	-29%	5%[59 µM]	18%	/
CCc1ccccc1NC(=S)Nn1cnnc1	-26%	/	/	10µM*	/	/
Cc1ccc(-n2c(SCC(=O)Nc3ccc4c(c3)OCCO4)nc3c([nH]c4ccccc43)c2=O)cc1	-4%	/	-27%	-3%[59 µM]	5%[57 µM]	/
COc1ccc(CNc2cccnc2)c(OC)c1OC	/	/	-6%	/	44%	-6
O=C(c1cc2ccccc2cc1O)N1CCN(c2ccccn2)CC1	-5%	/	-25%	?	-23%	-1
CCOC(=O)C1CCN(CC(=O)Nc2ccc(OC)c(Cl)c2)CC1	50µM*	-14%	2.8µM*	10µM*	?	-5
COc1ccc(NC(=O)c2cc3nc(-c4ccc(C)c(C)c4)cc(C(F)(F)F)n3n2)cc1	8%	/	2%	0%[59 µM]	52%	/
CC(O)CNCCCCOc1ccc(OCc2ccccc2)cc1 (centres undefined)	?	-10%	-22%	15%[59 µM]	12%	0
COc1ccc(Cn2nnnc2C(c2ccc(N(C)C)cc2)N2CCC(C)CC2)cc1 (centres undefined)	28µM*	-11%	45µM*	-121%[59 µM]	-48%	2
CC(=O)Nc1ccn(C2OC(C(COC(C)=O)NC(=O)C(Cc3ccccc3)NC(=O)OC(C)(C)C)C(OC(C)=O)C2OC(C)=O)c(=O)n1 (centres undefined)	/	/	-19%	/	20%	/
COC(=O)c1ccc(CSc2nnc(SCc3ccc(C(=O)OC)o3)s2)o1	-5%	-6%	-15%	-38%[59 µM]	6%	/
Nc1cc(S(=O)(=O)N2CCOCC2)ccc1N1CCOCC1	/	-1%	-11%	/	31%	11
Cc1sc2nc3ccc(N4CCCCC4)nn3c(=O)c2c1C	8%	10%	3%	32µM*	9%	-1
N#CCCN(NC1=NS(=O)(=O)c2ccccc21)C(=O)c1ccccc1Br	-1%	/	35µM*	-3%[2.33 µM]	59%	2
Cc1c(O)ccc(C(=O)CN2CCN(c3ccc(F)cc3)CC2)c1O	-35%	/	-33%	45µM*	-5%[57 µM]	-3
SMILES	BAZ2B inh	L3MBTL1 inh	JMJD2A Tudor	G9a block	HP1b binding inh	PI5P4K alpha inh
Cc1nn(-c2ccccc2)c2c1C(c1ccncc1)C(C#N)=C(N)O2 (centres undefined)	-8%	-1%	-20%	16µM*	8%	-22
CN(c1ccccc1)c1nc(C#N)nc(N2CCOCC2)n1	/	/	2%[57.1 µM]	/	32%[57 µM]	/
CCCc1sc(N/N=C/c2ccccn2)nc1-c1ccc(F)cc1	?	-9%	45µM*	-46%[59 µM]	-20%	/
CCOC(=O)C1=C(C)N(C[C@@H]2CC[C@@H](Cc3ccc(-c4ccccc4)cc3)O2)C(=O)NC1c1ccc(SCc2ccco2)c([N+](=O)[O-])c1 (some centres undefined)	/	32µM*	40µM*	/	-8%	-70*
CN(C)c1ccc(C=Cc2nccc3ccccc23)cc1	/	/	/	/	/	3
O=C(Cc1sc(Nc2ccccc2)nc1-c1ccccc1)NCc1ccccc1	-7%	-13%	-29%	50µM*	?	3
COc1ccccc1NC(=O)COC(=O)c1cc2c(s1)CCC2	56µM*	?	50µM*	45µM*	?	?
Cc1cc(C)c(C#N)c(SCc2ccccc2[N+](=O)[O-])n1	-33%	-13%	-13%	10µM*	27%	-1
O=C(Nc1cccc(-c2cn3c(n2)SCC3)c1)c1ccc(Br)o1	56µM*	-25%	-12%	7.9µM*	25%	-5
Cc1ccc(C2CC(=O)Oc3cc(C)c(Cl)c(C)c32)cc1 (centres undefined)	/	/	/	101%	/	/
COc1ccc(NC(=O)C2CCN(c3cc(C)nc4c(-c5ccc(Cl)cc5)c(C)nn34)CC2)cc1	-4%	/	-7%	-5%[59 µM]	28%	/
NC(c1csc(Nc2ccccn2)n1)c1ccccc1Cl (centres undefined)	/	/	/	/	/	-8
Cc1ccc(C2=NOC(=O)/C2=C\c2ccc(C)o2)cc1	11µM*	?	35µM*	/	28µM*	-19
O=C1C(c2c(O)[nH]c3ccccc23)=Nc2ccccc21	-11%	/	-26%	5%[59 µM]	-25%	0
COc1nccnc1NS(=O)(=O)c1ccc(NC(=S)NC(=O)/C=C/c2ccccc2)cc1	-13%	-10%	79µM*	?	-7%	-11
O=c1/c(=C/c2ccco2)sc2n1CN(c1cccc(Br)c1)CN=2	?	/	?	-40%[12.7 µM]	?	5
CCCN1CNc2c(c(=O)[nH]c(=S)n2CCc2cc(Cl)ccc2Cl)C1	/	/	-11%	/	42%	/
COc1ccc(NC(=O)COC(=O)CCCc2c[nH]c3ccccc23)cc1	50µM*	/	-31%	?	-4%	1
CCOC(=O)C(=O)/C(C#N)=C/Nc1ccc(Cl)cc1	-10%	/	?	?	11%	-18
Cc1cc(C)cc(NC(=O)COc2cccc3c(=O)n(C)ccc23)c1	1%	/	-4%	-3%[59 µM]	30%	/
Cc1ccc(S/C(=N/S(=O)(=O)c2ccc(Cl)cc2)c2ccccc2)cc1	/	/	11%[57.1 µM]	/	57%[57 µM]	/
COCCn1c(C)cc(C(=O)CSc2nncn2-c2ccccc2)c1C	-33%	-6%	-20%	50µM*	14%	/
CCN(CC)c1ccc(CNc2nc3ccccc3n2CCN2CCCCC2)cc1	14µM*	-10%[11.4 µM]	40µM*	25µM*	?	0
